Results filed as inconclusive are left out. Entries that show only a call come without a potency. Activity calls are given as the source filed them. Calls come from the whole dose curve; as a rule, active = well fitted cell-killing curve with a large enough effect; inconclusive = small, poorly fitted or top-dose-only effect; inactive = flat fitted curve, though single readings scatter. Square brackets hold non-standard residues; d marks the D form. Peptide text beside a SMILES is read from it. ξ: configuration not given here. ξL = CC(C)CC(N)C(=O)O
Potency is the fitted concentration of half-maximal effect.

This test in a line: Vero-766 cells viability qHTS against the NCATS CANVASS Library: Counterscreen for Zika virus inhibition assay (AID 1347394). Note: nearly all actives have a fitted effect of over 60% in size. The conditions noted are these: Vero 766 viability, CellTiter-Glo luminescence, 72 h; series mostly up to 46.1 µM. An excerpt: Natural products and their derivatives continue to be wellsprings of nascent therapeutic potential. However, many laboratories have limited resources for biological evaluation, leaving their previously isolated or synthesized compounds largely or completely untested. To address this issue, the Canvass library of natural products was assembled (https://tripod.nih.gov/canvass), in collaboration with academic and industry researchers, for quantitative high-throughput screening (qHTS) across a diverse set of cell-based and biochemical assays. The pure (>85% purity by liquid chromatography/mass spectrometry [LC/MS]) Canvass library of 346 natural products were submitted by 45 academic laboratories and companies around the world. We collected pure natural products to circumvent deconvolution and structure elucidation due to time and resource limitations. The library was formatted into 1536-well plates and evaluated in 50 qHTS (in an 11-pnt concentration series) bioassays with broad scope of disease-relevant mechanisms. The resulting data set from 50 different assays was then systematically analyzed to identify overall trends and specific natural products with interesting biological activities. Reported herein are the results of each individual qHTS and their corresponding assay protocol. The vero cell viability assay was performed in the absence of Zika virus utilizing Cell Titer Glo to eliminate toxic compounds. A decrease in the luminescence signal is caused by cytotoxic compounds. National Center for Advancing Translational Sciences (NCATS), Rockville, MD National Institute of Health (NIH), Bethesda, Maryland
Zika-counterscreen assay protocol: 1. In a white-solid bottom, 1536-well tissue culture plate (Corning 7494), 3 uL of Vero 766 cells derived (African Green Monkey) were dispensed into columns 1, 2, and 5 - 48 using a Multidrop Combi (Thermo Fisher Scientific) at a final concentration of 1000 cells / well. Media only was dispensed in columns 3 and 4 to be used as a control (100% inhibition). 2. The assay plates were incubated overnight at 37C, 5% CO2, 95% humidity to acclimate and attach. 3. […] of compounds (in DMSO; columns 5-48) were pin transferred into the assay plates using the Kalypsis pin tool (Wako USA) equipped with a 1536-well pin heads. This yields a final concentration range of 0.001 - 77 uM. The assay plates were sealed with breathable film. 4. The assay plates were incubated for 72 hours at 37C, 5% CO2, 95% humidity. 5. After incubation, the seals were removed by Xpeel Automated Plate Seal Remover (Brooks Life Sciences) and 2.5 uL of CellTiter Glo reagent (Promega) was dispensed into the wells (columns 1 - 48, rows 1 - 32). 6. Luminescence signal was obtained via the ViewLux plate reader (Perkin Elmer) using the clear emission filter and 1x binning, 2 seconds exposure settings.
(In qHTS, concentration-response curves come from the screen itself.)
Consider `CO/C=C/C(=O)c1cc2cnc3c(N)cc(=NC(=O)C(C)C)c([nH]1)c23`, for which the Potency is 0.524 µM (active).

As to `CC[C@@H]1C[C@@]2(CC)OC(=O)[C@@]3(CC)[C@H](CC)[C@@H]1[C@@H]23`, the Potency result is “inactive”.

For the molecule `C/C=C/c1cc2c(c(=O)o1)C(=O)[C@@H](O)[C@H](C)O2`, the Potency result was “inactive”.

Consider `C/C=C/[C@H]1[C@H]2C(=O)c3c(O)c(C)c(O)c(C)c3[C@]1(C(=O)O)C(=O)C=C2C`, for which the Potency result is “inactive”.

Regarding `C[C@]12CC[C@]3(C1)[C@H](CC2=O)C[C@@H](OC(=O)c1ccccc1)[C@H]1[C@](C)(C(=O)O)CCC[C@@]13C`, the Potency is 6.6 µM (active).

For the molecule `CN1CC[C@]2(c3cccc4c3N[C@H]3N(C)CC[C@@]43[C@]34CCN(C)[C@H]3Nc3ccccc34)c3ccccc3N[C@H]12`, the Potency was 20.9 µM (active).

In the case of `CN1CC[C@]23c4ccccc4N[C@H]1[C@]21CCN(C)[C@H]3Nc2ccccc21`, the Potency entry was “inactive”.

With `CC1(C)CC[C@]2(CO)CC[C@]3(C)C(=CCC4[C@@]5(C)CC[C@H](O)C(C)(C)C5CC[C@]43C)C2C1` (stereo not given in full), the Potency result was “inactive”.

Regarding `COC(=O)C1=C[C@]23C[C@@H](C)CC[C@@H]2[C@@]2(C)CC[C@@H](C(C)C)[C@@](O)(O3)[C@@H]12`, the Potency result was “inactive”.

As for `CO[C@@H]1[C@H](O)[C@@H](C)O[C@@H](OC[C@@H]2C(C)OC(=O)/C=C/[C@H](C)C(O[C@@H]3O[C@H](C)CC4(OC(=O)O[C@@H]4C)C3O)[C@@H](C)CC(C)C(=O)/C=C/[C@H]3OC23)[C@@H]1OC` (stereo not given in full), the Potency result is “inactive”.

Consider `C=C1CCC2C(C)(C(=O)O)CCC(CC/C(C)=C/C(=O)NC(CCC(N)=O)C(=O)O)[C@@]2(C)C1` (stereo not given in full), for which the Potency result was “inactive”.

Take `CC[C@@H](C)[C@H]1NC(=O)C(CC(C)C)NC(=O)[C@@H](CC(C)C)NC(=O)[C@H](Cc2c[nH]c3ccccc23)NC(=O)CNC(=O)[C@@H](CC(N)=O)NC1=O` (stereo partly drawn) (cyclo(GW[dL][ξL][dI][dN])): the Potency entry is “inactive”.

Turning to `CC[C@@H](c1cc(OC)c(OC)cc1OC)[C@H](C)[C@@H](/C(C)=C/c1cc(OC)c(OC)cc1OC)c1cc(OC)c(OC)cc1OC`, the Potency result is “inactive”.

As to `O=C1CC2OCC=C3CN4C5CC3C2[C@@H]2N1c1ccccc1[C@]52C[C@@H]4C1=C[C@H]2C3CC4N(CC[C@@]45c4ccccc4N(C1=O)[C@@H]25)C/C3=C/CO` (stereo not given in full), the Potency result was “inactive”.

For the molecule `O=Cc1ccc2n1C[C@]1(C[C@H](O)[C@@H](CO)O1)OC2`, the Potency entry is “inactive”.

For `O=c1cc(-c2ccc(O)cc2)oc2cc(O)c([C@@H]3OC(CO)[C@H](O)[C@@H](O)[C@H]3O)c(O)c12` (stereo not given in full), the Potency result is “inactive”.

As to `CN1C(=O)C(=O)N2C(=C[C@]3(c4c[nH]c5ccccc45)c4ccccc4N[C@H]23)C1=O`, the Potency result was “inactive”.

`CO[C@H]1[C@@H](OC(=O)/C(C)=C\[C@@H]2O[C@@H]2[C@H]2O[C@H]2C)[C@H](O)[C@H](OCC23C[C@@H]4[C@H](C)CC[C@H]4C4(C=O)CC2C=C(C(C)C)C34C(=O)O)O[C@@H]1C` (stereo not given in full): the Potency result is “inactive”.

As for `C[C@@]12CCC[C@@](C)(C(=O)OP(=O)(O)OC[C@H]3O[C@@H](n4cnc5c(N)ncnc54)[C@H](O)[C@@H]3O)[C@H]1C[C@@H](O)[C@@]13C[C@@H](CC[C@@H]21)[C@](C)(O)C3`, the Potency entry was “inactive”.

Turning to `CC[C@H]1[C@H](C)[C@H](c2cc(OC)c(OC)cc2OC)[C@@H](C)[C@H](c2cc(OC)c(OC)cc2OC)[C@@]12C=C(OC)C(=O)C=C2OC`, the Potency result was “inactive”.

Consider `C[C@@H]1CC[C@]2(C(=O)O)CC[C@]3(C)C(=C2[C@H]1C)CC[C@@H]1[C@@]2(C)CC[C@H](O)C(C)(C)[C@@H]2CC[C@]13C`, for which the Potency was 18.6 µM (active).

On to `COc1cc(O)c(C(=O)[C@@H]2[C@H](CC=C(C)C)C(C)=CC[C@H]2c2ccccc2)c(O)c1`, for which the Potency is 23.4 µM (active).

`COc1cc2ccc(=O)oc2c(O)c1O[C@@H]1O[C@H](CO)[C@@H](O)[C@H](O)[C@H]1O`: the Potency result was “inactive”.

On to `C=C1C[C@]23C=CC(=O)[C@@](C)(CCCC(C)C(=O)N[C@@H](CO)C(=O)O)[C@@H]2C[C@@H]1CC3` (stereo not given in full), for which the Potency entry is “inactive”.

For `CCCc1c2c([nH]c(=O)c1C)C(=O)c1[nH]c(=O)c(C)c(CCC)c1C2=O`, the Potency entry was “inactive”.

Take `C=C1CC[C@@H](Br)C(C)(C)[C@]12CC=C(C)C(=O)C2`: the Potency result was “inactive”.

Consider `C=C1CC[C@@H](O[C@H]2C[C@@](O)([C@H](C)NC(=O)c3[nH]c(C)c(Cl)c3Cl)[C@H](O)[C@@H](C)O2)[C@@H]2C=C[C@H](C)C(/C(O)=C3/C(=O)[C@H](C(C)C)N([C@@H]4O[C@H](C)[C@H](OC(N)=O)[C@H](OC(C)=O)[C@@H]4OC)C3=O)[C@@H]12` (stereo not given in full), for which the Potency result was “inactive”.

Turning to `C/C1=C/[C@@H](C)[C@H](O)[C@@H](O)/C=C/CC/C=C/C(=O)O[C@@H]1[C@H](C)C(=O)/C=C/CC1CC(=O)NC(=O)C1`, the Potency result is “inactive”.

Take `C[C@@]1(CCC(=O)Nc2c(O)ccc(C(=O)O)c2O)C(=O)C=C[C@]23C[C@H]4C[C@H](O[C@@]4(C)C2)C31` (stereo not given in full): the Potency entry is “inactive”.

For `C/C(=C\CC[C@@H](C)[C@H]1CC[C@]2(C)C3=CCC4C(C)(C)[C@@H](O)C[C@@H](O)[C@]4(C)C3[C@H](O)C[C@@]12C)CO` (stereo not given in full), the Potency is 33.1 µM (active).

Consider `COc1ccc([C@@H]2c3cc4c(cc3C(=O)C(C)C2C)OCO4)cc1OC` (stereo not given in full), for which the Potency result is “inactive”.

On to `COc1cc(C2OCC3C(c4ccc(O)c(OC)c4)OCC23)ccc1O` (stereo not given), for which the activity change, negative = cytotoxic was -3.52% [at 9.19 µM] (inactive).

For the molecule `CN1CCc2cc3c(c4c2C1(C)C(=O)c1cc(O)ccc1-4)OCO3` (stereo not given), the Potency result was “inactive”.

With `CO[C@@H](C[C@@H](C)[C@@H](O)/C=C/C=C/CNC(=O)C(C)(C)[C@H](O)\C(C)=C/C=C\C=C\Cc1cnco1)[C@]1(O)[C@@H](C)C(=O)N(C)[C@@]12COC2=O`, the Potency entry was “inactive”.

`CC(=O)N[C@H](C)c1nc(/C=C/C=C/C(=O)CC2CC(=O)CC[C@]2(C)O)cs1` (stereo not given in full): the Potency result was “inactive”.

Turning to `COc1cc2c(cc1OC)[C@@H](c1ccc3c(c1)OCO3)C(C)[C@@H](C)C2=O` (stereo not given in full), the Potency result is “inactive”.

Take `COC(=O)c1cc2cc3c(c(O)c2c(=O)o1)OC1(CC3)CC2=C(O1)C(=O)c1c(O)c(OC)cc(OC)c1C2=O` (stereo not given): the Potency is 26.3 µM (active).

Turning to `COC(=O)[C@]1([C@H]2CCC(=O)O2)CC(=O)c2c(O)cc(C)cc2O1`, the Potency result was “inactive”.

In the case of `C=C[C@](Cl)(CBr)CCC=C(C)C`, the Potency result is “inactive”.

Consider `C=CC(C)(C)C(=O)[C@@H](C)[C@@H]1CC[C@@](C)(C=C)O1`, for which the Potency result is “inactive”.

Source of the values: PubChem BioAssay (NCATS).
